# BAZ2B block – BAZ2B (human) inhibition. Q9UIF8. Potency, µM (titrated, usually from 114 µM), without a hit: at the top dose activity change, negative = inhibition, hits mostly inhibitors. AlphaScreen BAZ2B-H3K14Ac peptide displacement. 360,000 compounds, 4.4% hits; further: potency means the concentration at half of the fitted maximal effect; on the % scale 0 is the no-effect control and ±100 the full control effect; nearly all actives have a fitted effect of over 60% in size
#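 Complex of BAZ2B and biotin-H3K14Ac (50 nM apiece) forms over 30 min at RT, then faces library compounds up to 110 uM for another 30 min; AlphaScreen beads added, 20 min dark incubation, luminescence read.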
# PI5P4K alpha inh – inhibitors of human PI5P4K alpha; P48426; PI5P4Kalpha enzyme, ADP-Glo luminescence, 60 min; hits give low values; 330,000 compounds, 1.2% hits; max response, %; active means max response of -50% or lower; inconclusive means between -30% and -50%; inactive means -30% or higher; further: value at the top dose of about 77 µM; on the % scale 0 is the no-effect control and ±100 the full control effect
#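 ADP-Glo luminescence end-point read after a 60 min room-temperature kinase reaction of PI5P4Kalpha plus substrate, initiated with ATP at 5 microM final. Buffer: 0.038 M HEPES pH 7.4, EGTA, 0.1% CHAPS, 5% DMSO.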
# PLK1 PBD block – blocks phosphopeptide binding to human PLK1 polo-box domain | Potency, µM, without a hit: max response, negative = inhibition, most hits filed as inhibitors | P53350 | 360,000 compounds, 2.8% hits | Plk1 PBD binding of FITC phosphopeptide, fluorescence polarization; further: potency means the concentration at half of the fitted maximal effect; series mostly up to about 57 µM; on the % scale 0 is the no-effect control and ±100 the full control effect; nearly all actives have a fitted effect of over 65% in size
# Target sequence (P53350 whole entry, looked up, the tested form may be a part): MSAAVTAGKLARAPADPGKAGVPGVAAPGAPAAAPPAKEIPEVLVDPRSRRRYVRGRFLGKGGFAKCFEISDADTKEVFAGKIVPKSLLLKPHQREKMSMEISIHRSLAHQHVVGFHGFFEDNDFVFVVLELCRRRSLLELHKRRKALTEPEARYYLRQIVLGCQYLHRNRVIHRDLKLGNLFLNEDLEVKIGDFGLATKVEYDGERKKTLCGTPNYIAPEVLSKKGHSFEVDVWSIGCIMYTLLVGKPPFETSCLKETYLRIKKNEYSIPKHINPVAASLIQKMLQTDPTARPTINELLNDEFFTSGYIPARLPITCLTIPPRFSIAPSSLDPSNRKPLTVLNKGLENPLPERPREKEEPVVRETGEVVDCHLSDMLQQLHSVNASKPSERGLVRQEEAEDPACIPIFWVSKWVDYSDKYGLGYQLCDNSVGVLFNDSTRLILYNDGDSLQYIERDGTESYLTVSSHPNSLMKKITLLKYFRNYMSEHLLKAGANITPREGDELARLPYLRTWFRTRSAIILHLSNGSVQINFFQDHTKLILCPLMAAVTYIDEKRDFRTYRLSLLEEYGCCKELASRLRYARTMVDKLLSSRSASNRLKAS
# JMJD2A Tudor inh – JMJD2A Tudor domain (human) inhibition | O75164 | AlphaScreen JMJD2A-Tudor / H3K4me3 peptide binding | Potency, µM (doses to about 114 µM), for inactives: at the highest dose activity change, negative = inhibition, hits mostly inhibitors | 390,000 compounds, 4.4% hits; further: potency means the concentration at half of the fitted maximal effect; on the % scale 0 is the no-effect control and ±100 the full control effect; nearly all actives have a fitted effect of over 50% in size
# G9a inh – G9a (human) methyltransferase inhibition; 350,000 compounds, 8.8% hits; Q96KQ7; Potency, µM (doses to about 102 µM), for the others: top-dose activity, negative = inhibition, usual class: inhibitors; G9a H3K9 monomethylation, AlphaScreen, 2 h; AID 504332; further: potency means the concentration at half of the fitted maximal effect; on the % scale 0 is the no-effect control and ±100 the full control effect; nearly all actives have a fitted effect of over 75% in size
#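 AlphaScreen detection with an anti-monomethyl H3K9 antibody quantified product after a 2 h room-temperature reaction containing 500 nM biotinylated H3K9 peptide, 20 µM SAM and 20 nM enzyme, which had been preincubated 15 min with compound.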
# HP1b binding inh – blocks HP1-beta chromodomain binding to methylated histone tails; P83916; AlphaScreen HP1-beta / biotin-H3K9me3 peptide binding; Potency, µM (titrated, usually from 114 µM), for the others: at the highest dose activity change, negative = inhibition, usual class: inhibitors; 390,000 compounds, 0.56% hits; AID 540317; further: potency means the concentration at half of the fitted maximal effect; nearly all actives have a fitted effect of over 70% in size
#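 HP1-beta protein (50 nM final) preincubated 30 min at room temperature with biotinylated H3(1-18)K9me3 peptide (50 nM) in PBS pH 7.4, 0.01% Tween-20, then compound added for 30 min. AlphaScreen streptavidin donor/nickel chelate acceptor beads (10 ug/mL final), 30 min dark, luminescence read.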
# Active calls of the source: *; ? = inconclusive; / = no result given; ! = not active in a repeat; [ ] = another dose, or the depositor's remark. In the library only some 12% were active in any assay of this set; here they are far more common. Unless noted, the call rests on the fitted dose curve; in most records, active means well fitted curve in the direction sought with a large enough effect; inconclusive means small, poorly fitted or top-dose-only effect, or another doubt; inactive means no such curve, though single readings can be large; an effect the other way counts as inactive or inconclusive.
SMILES,BAZ2B block,PI5P4K alpha inh,PLK1 PBD block,JMJD2A Tudor inh,G9a inh,HP1b binding inh
COc1ccccc1N1CCN(Cc2ccccc2F)CC1,45µM*,3,0%,6.3µM*,-44%[2.33 µM],?
CN1CCc2nc(SCc3ccccc3Br)c(C#N)cc2C1,-33%,-2,-16%,?,18µM*,40%
O=c1nc(/C=C/c2ccc(Cl)cc2Cl)cc(C(F)(F)F)[nH]1,-37%,-9,27µM*,-32%,-2%,42%
O=C(Oc1ccc(Cl)c2cccnc12)N1CCCCCC1,12%,15,-7%,6%,14%[59 µM],44%
CC(C)(C)NC[C@H](O)c1cc(Cl)c(N)c(Cl)c1,/,/,/,/,20%[21.5 µM],/
COc1cc2c(cc1O)C(Cc1ccc(O)cc1)NCC2 (centres undefined),-29%,-8,-6%,-13%,79µM*,36%
CCN(CC)c1ccc(/C=C2\C(=O)NC(=S)N(C)C2=O)o1,?,-3,91%,-26%,12%[12.7 µM],-8%
CN(C(=O)Cc1ccccc1)[C@H](CN1CCCC1)c1ccccc1,/,/,/,/,-8%[59 µM],/
Cc1ccccc1CN1C(=O)C(C)N=C(c2ccccc2)c2ccccc21 (centres undefined),2%,/,/,-18%,-10%[59 µM],9%
O=C1C=Cc2ccccc2C1=O,40µM*,/,/,/,8.9µM*,/
CC(C)=CCSc1nnc([C@@H](N)Cc2c[nH]c3ccccc23)o1,-8%,/,-15%,?,3.5µM*,?
CN1C(=O)N(C)C(=O)C2(Cc3ccccc3N3CCCC32)C1=O (centres undefined),-6%,0,-17%,-20%,11%[12.7 µM],27%
COc1ccccc1N1CCN(C(=O)c2cc3c(-c4ccccc4F)nn(C)c3s2)CC1,/,/,/,-34%,?,14%
CC1CC[C@@]2(NC1)OC1CC3C4CC[C@@H]5CC(O)CC[C@@]5(C)C4CC[C@]3(C)C1C2C (some centres undefined),/,/,/,/,-6%[2.33 µM],/
CNc1ccc2oc(C[C@@H]3OC4(CC[C@@H]3C)O[C@H](C(C)C(=O)c3ccc[nH]3)[C@H](C)C[C@H]4C)nc2c1C(=O)O (some centres undefined),/,/,/,/,18µM*,/
COc1ccccc1CCNCc1cc2c(cc1[N+](=O)[O-])OCO2,50µM*,2,-15%,3.5µM*,25µM*,-55%
O=C(CCS(=O)NCc1ccccc1)NCc1ccccc1 (centres undefined),-6%,/,/,/,18µM*,/
O=C(Cc1ccccc1)N1CCN(CCCc2ccccc2)CC1,56µM*,2,3%,0.32µM*,?,?
CC1CCN(CC(=O)c2ccccc2Cl)CC1,-9%,6,?,?,?,12%
CCC(=Nc1cccc(C(F)(F)F)c1)c1c(O)n(C)c(=O)n(C)c1=O,-15%,-6,3%,7%,/,35%
O=C(O)c1ccccc1-c1c2cc(Br)c(=O)cc-2oc2[c]([Hg])c(O)c(Br)cc12,/,/,/,/,0.89µM*,/
CCCCCCC1CC(C)(C(=O)CNc2nncs2)OC1=O (centres undefined),-32%,-2,-17%,-13%,14µM*,9%
C[C@]12C=CC(=O)C=C1CCC1C2=CC[C@]2(C)[C@@H](C(=O)CN3CCN(c4cc(N5CCCC5)nc(N5CCCC5)n4)CC3)CC[C@@H]12 (some centres undefined),/,/,/,/,40µM*,/
CC(C)c1ccc(NC(=O)CN2C(=O)CN=C(c3ccccc3)c3ccccc32)cc1,/,/,/,-18%,5%[59 µM],10%
O=C(COc1ccc(Cl)cc1)N1CCN(Cc2ccccc2)CC1,-5%,/,0%,-5%,5%[59 µM],21%
SMILES,BAZ2B block,PI5P4K alpha inh,PLK1 PBD block,JMJD2A Tudor inh,G9a inh,HP1b binding inh
O=C(CSc1nc2c([nH]c3ccccc32)c(=O)n1-c1ccccc1)c1ccccc1,1%,/,/,?,12%[59 µM],11%[57 µM]
CN1CCN(c2ccc([N+](=O)[O-])c(N3CCCCC3)c2)CC1,?,1,-4%,-33%,56µM*,26%
COc1cc(C2NCc3ccccc3-n3cccc32)ccc1O (centres undefined),-32%,5,-2%,-28%,-14%[59 µM],-3%
Cc1cccc(NC(=O)CSc2ccc(-c3ccco3)nn2)c1,-25%,-14,-15%,-10%,28µM*,23%
c1csc(CN2CC[C@@]3(CCCNC3)C2)n1,/,/,/,/,5%[12.7 µM],/
COc1ccc2c(c1)CC[C@@H]1[C@@H]2CC[C@]2(C)[C@@H](NCCCCCCN3C(=O)C=CC3=O)CC[C@@H]12,/,/,/,/,10%[59 µM],/
COc1ccc(C)cc1NC(=O)c1cccn(Cc2cccc([N+](=O)[O-])c2)c1=O,-11%,/,/,-13%,-22%[59 µM],36%
C=CCN1C(=O)NC(=O)/C(=C/c2cnc(SC)nc2)C1=O,4%,-57*,11µM*,79µM*,?,-49%
CCOC(=O)[C@]12Cc3ccccc3[C@H]1N(C)C(=O)c1cc(OC)ccc12,/,-2,13µM*,/,/,/
CC(=NNC(=S)N1CC2CCC(CC2)C1)c1nccs1,/,-6,-10%,20µM*,/,?
COC12C(COC(N)=O)C3=C(C(=O)C(C)=C(N)C3=O)N1CC1C2N1C (centres undefined),-33%,2,-1%,?,50µM*,31%
CNC(=O)OCCc1n(C)cc[n+]1C,0%,-4,-5%,-17%,14µM*,10%
O=C1c2ccccc2C(=O)c2ccccc21,/,/,/,/,0%[59 µM],/
C/C(=N\NC(=S)Nc1ccccc1)c1c(O)n(C)c(=O)n(C)c1=O,-4%,-53*,21µM*,18µM*,1.3µM*,-8%
N[C@@H](Cc1cc(I)c(O)c(I)c1)C(=O)O,7%,-98*,-14%,11µM*,6.3µM*!,?
Ic1c(C2=CCCCC2)[se]c2ccccc12,/,/,/,/,19%,/
CCN(CC)c1ccc(/C=C2/C(=O)NC(=O)N(Cc3ccco3)C2=O)cc1,40µM*,-73*,?,?,?,-14%
O=C(O)Cn1cc(/C=C2\C(=O)NC(=O)N(c3ccc(F)cc3)C2=O)c2ccccc21,-23%,/,/,/,50µM*,/
CN1C(=O)C(=Cc2ccccc2OCCOc2ccc([N+](=O)[O-])cc2)C(=O)N(C)C1=O,50µM*,?,3µM*,?,10µM*,19%
